In the library only some 3.6% were active in any assay of this set; here they are far more common.
Mtb betalactam – beta-lactam sensitization of Mtb H37Rv | inhibition, % at 25 µM | AID 434955 | 330,000 tested, 0.27% active | M. tuberculosis H37Rv growth with meropenem, percent inhibition; call rule not given here;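 further: growth measured after seven days incubation then overnight dye step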
Mtb hypoxia rep – Mtb hypoxia fluorescent reporter inhibition | 300,000 tested, 0.1% active | M. tuberculosis hypoxia-regulated fluorescent reporter, fluorescence | fluorescence inhibition, % (test concentration not listed); in the data active means fluorescence inhibition mostly above about 23%, no sharp cut-off; inactive means mostly below about 17%
FBA Mtb inh – inhibits M. tuberculosis FBA enzyme. purified M. tuberculosis FBA, fluorescence read-out. inhibition, % at 1 µM. 360,000 tested, 2.3% active. AID 588726; in the data active means inhibition above about 27%
Target sequence (P9WQA3 whole entry, looked up): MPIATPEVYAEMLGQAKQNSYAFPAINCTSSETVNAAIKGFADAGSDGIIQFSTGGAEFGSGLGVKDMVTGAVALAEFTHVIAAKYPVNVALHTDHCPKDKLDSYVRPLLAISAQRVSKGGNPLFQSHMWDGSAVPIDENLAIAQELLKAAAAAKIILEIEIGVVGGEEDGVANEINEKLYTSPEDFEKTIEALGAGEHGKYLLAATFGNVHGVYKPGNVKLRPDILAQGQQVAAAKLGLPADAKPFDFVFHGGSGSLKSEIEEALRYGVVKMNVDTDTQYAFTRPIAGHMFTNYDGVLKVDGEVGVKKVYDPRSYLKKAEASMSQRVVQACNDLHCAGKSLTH
GDH-TPI counter – counter-screen for M. tuberculosis FBA inhibitors: GDH-TPI coupled enzymes; AID 588335; 360,000 tested, 1.2% active; inhibition, % at 4.8 µM; GDH-TPI coupled enzyme counterscreen, NADH absorbance; in the data active means inhibition above about 30%
DUSP3 inh – inhibitors of human VHR1 phosphatase (DUSP3); inhibition, % at 13.3 µM; recombinant VHR phosphatase, pNPP absorbance; 290,000 tested, 0.52% active; P51452; in the data active means inhibition above about 50%
A number is an active result; i = inactive; nt = no result shown; + = active, no number.

SMILES	Mtb betalactam	Mtb hypoxia rep	FBA Mtb inh	GDH-TPI counter	DUSP3 inh
COc1cccc(C(=O)COc2ccc3c(C)c(Cc4ccccc4)c(=O)oc3c2)c1	i	i	i	i	i
COC(=O)c1sc(NC(=O)c2ccc(C)o2)nc1C	i	i	i	35	i
CCN(CC)c1ccc(NC(=O)CN(C)Cc2cccs2)cc1	i	i	i	i	53
CCN(CC)Cc1c(O)ccc2c(=O)c(-c3ccc4c(c3)OCCO4)coc12	i	i	i	31	i
O=C(CN1CCCC1)N/N=C/c1ccc(-c2cccc(Cl)c2)o1	i	nt	i	32	i
CSc1ccc(/C=N/n2c(C)cc(C)cc2=O)cc1	i	nt	i	33	i
COc1ccc(N2CCN(C(=O)COc3ccc4c(C)cc(=O)oc4c3C)CC2)cc1	i	i	i	i	i
O=C(NC1CC1)C1=CC(c2csc3ccccc23)CC(OCc2ccc(CO)cc2)O1 (stereo unspecified)	nt	i	nt	nt	nt
COc1cc(/C=N/Nc2ccc(C(=O)O)cc2)ccc1O	i	nt	i	33	i
CCC(C)C1CNCCN1CC1(c2ccccc2)CC1 (stereo unspecified)	nt	i	nt	nt	nt
Cc1ccc(S(=O)(=O)N2C(c3cccc(Cl)c3)CC=C(C(=O)O)C2c2ccc(Cl)cc2)cc1 (stereo unspecified)	nt	i	nt	nt	nt
N=c1c(S(=O)(=O)c2ccc(Cl)cc2)cc2c(=O)n3ccccc3nc2n1CCc1ccccc1	i	nt	i	i	i
CCN(CC)c1ccc(CC2C(=O)N(C)C(=O)N(C)C2=O)cc1	i	i	42	i	i
COC(=O)c1ccc2c(C)c(C(C)(C)O)[nH]c2c1	i	i	+	i	i
O=C(NCCc1cn2ccsc2n1)C1CCCCC1	i	i	i	i	i
CN(Cc1ccccc1F)Cc1cc(=O)oc2cc(O)c(Cl)cc12	i	i	+	i	i
NC(=O)C1(NC(=O)C2CC3(CC(c4cccc(NC(=O)C5CCC(=O)N5)c4)=NO3)CN2C(=O)c2cnccn2)CC1 (stereo unspecified)	nt	i	nt	nt	nt
COc1ccc2c(=O)c(-c3ccccc3C)c(C)oc2c1	i	nt	i	i	i
COc1cc(/C=N/NC(=O)c2ccccc2NS(=O)(=O)c2cccs2)ccc1O	nt	nt	i	36	nt
COc1ccc(NC(=O)NCCCN2CCCC2=O)cc1	i	nt	i	i	i
CC(C)c1ccc2[nH]c3nc(SCC(=O)NC4CC4)nnc3c2c1	i	i	i	i	i
COc1ccccc1/C=C/C=N/NC(=O)c1ccco1	i	nt	i	37	i
COc1cccc(C=NNC(=O)c2cnccn2)c1O	nt	i	nt	nt	nt
CCOc1cc(C=NN=C(N)c2nonc2N)cc(Br)c1OCc1ccc(Cl)cc1	nt	i	nt	nt	nt
CN(Cc1ccccc1)C1=CC(=[N+]2CCCC2)CC(C)(C)C1	i	i	i	52	i
SMILES	Mtb betalactam	Mtb hypoxia rep	FBA Mtb inh	GDH-TPI counter	DUSP3 inh
O=C1NC(=Nc2ccccc2Cl)S/C1=C\c1ccc(C(=O)O)cc1	i	i	i	41	i
CCN(CC)c1nc(N)c2c(N)nc3c(c2c1C#N)CC(c1ccccc1)O3 (stereo unspecified)	i	i	i	i	i
Cc1cccc(/C=N/NC(=O)c2cc3c(s2)-c2ccccc2CC3)c1	i	nt	i	34	i
CCCn1c(=N)c(C(=O)NC2CCCC2)cc2c(=O)n3cccc(C)c3nc21	i	i	+	i	i
COCCCNC(=S)N/N=C/c1ccc(O)cc1	i	nt	i	70.1	i
Cc1ccc(C(=O)Nc2cccc(C(=O)NN=Cc3ccc(O)cc3)c2)cc1	nt	i	nt	nt	nt
CCOc1ccc(/C=C/C(O)=C2/C(=O)N(C)C3(C)CC2c2ccccc2O3)cc1OC (stereo unspecified)	i	i	i	39	i
COc1ccccc1-c1coc2c(CN(C)C)c(O)ccc2c1=O	i	i	188	i	i
COc1ccc(N2CCN(S(=O)(=O)c3c(C)noc3/C=C/N(C)C)CC2)cc1	i	i	i	40	i
O=C(O)CCN1C(=O)c2ccc(NC(=O)c3ccco3)cc2C1=O	i	i	i	i	i
CC1(C)CC(N2CCCC2)=CC(=[N+]2CCCCCC2)C1	i	i	i	i	i
C(=N\Nc1nc2ccccc2s1)/c1cccs1	i	nt	i	42	i
CCN(CC)c1ccc(C=Nc2ccc(C#N)cc2)c(O)c1	i	nt	i	45	i
